Data taken from PubChem BioAssay AID686979 (National Center for Advancing Translational Sciences (NCATS), 2013).
Among all 420,000 compounds or so, about 50,000 (12%) were called active. Inconclusive results (about 26%) are left out. The entries come from a sample that favours actives as a whole. Entries that show only a call come without a potency. Values without a mark were called inactive. Calls follow the shape of the dose curve; as a rule, active = well fitted inhibition curve with a large enough effect; inconclusive = small, poorly fitted or top-dose-only effect; inactive = flat fitted curve, though single readings scatter.

test: qHTS for Inhibitors of human tyrosyl-DNA phosphodiesterase 1 (TDP1): qHTS in cells in presence of CPT; details: chicken DT40 Tdp1-/-;hTDP1 cells + 20 nM CPT, ATP luminescence, 48 h; series mostly up to 46.2 µM; also: nearly all actives have a fitted effect of over 55% in size
How it was run: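 Chicken DT40 Tdp1-/- cells stably complemented with human TDP1 were seeded at 400 cells/well in medium containing 20 nM camptothecin, exposed to pin-transferred compounds, and grown at 37 °C for at least 48 hr. Viability was read as ATP luminescence.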
Potency is read from the fitted curve at half-maximal effect.

With `COc1ccc(S(=O)(=O)N2CCOCC2)cc1C(=O)NC1CCCCC1` as the compound, how does the Potency read?
The Potency was “inactive”.

Which Potency does the source give for `Cn1c(C(=O)N2CCC(C(N)=O)CC2)cc2c(=O)n(C)c3ccccc3c21` here?
Its Potency is “inactive”.

Which Potency does the source give for `CCCC(O)(c1ccccc1)C(c1ccccc1)c1ccccn1` (configuration not stated) here?
The Potency was “inactive”.

Which Potency does the source give for `O=C(OCC(=O)N1CCCCCC1)c1ccc(Br)c(S(=O)(=O)N2CCOCC2)c1` here?
Its Potency is “inactive”.

For `Cc1cc(NC(=O)CN2C(=O)NC(C)(CCc3ccccc3)C2=O)no1` (configuration not stated), which Potency is on record?
Its Potency is “inactive”.

Which Potency does the source give for `COc1ccc(CCN2C(=O)N(c3cccc(OC)c3)C(=O)C2CC(=O)Nc2ccccc2)cc1` (configuration not stated) here?
The Potency was 18.4 µM (active).

For `COc1ccc(NC(=O)CCNC(=O)Cn2ccc3ccccc3c2=O)c(OC)c1`, which Potency is on record?
Its Potency is “inactive”.

Which Potency does the source give for `O=C(NNC(=S)Nc1ccc(F)cc1)[C@H]1C[C@@H]1c1ccccc1` here?
The Potency was “inactive”.

For `COC(=O)C1=CN(Cc2ccc(OC)c(OC)c2)C=C(C(=O)OC)C1c1cccs1`, which Potency is on record?
Its Potency is “inactive”.

For `CCOc1ccc(CNC(=O)Cn2cc3c(n2)-c2c(oc(C(=O)N4CCCC4)c2C)CC3)cc1`, which Potency is on record?
The Potency was 29.1 µM (active).

With `COc1ccc(NC(=O)c2ccc3oc(=O)c(S(=O)(=O)c4ccc(F)cc4)cc3c2)c(OC)c1` as the compound, how does the Potency read?
The Potency was “inactive”.

Which Potency does the source give for `CCc1ccc(CN(C)C(=O)CCc2nnc(-c3ccc(-c4ccccc4)cc3)o2)nc1` here?
The Potency was 18.4 µM (active).

For `Cc1ccc(C(=O)NNC2=Nc3cc([N+](=O)[O-])ccc3OC2)cc1`, which Potency is on record?
The Potency was “inactive”.

For `CCCCn1c(N)c(N(CCC(C)C)C(=O)c2ccc([N+](=O)[O-])o2)c(=O)[nH]c1=O`, which Potency is on record?
The Potency was “inactive”.

For `Cc1ccc2nc3n(c(=O)c2c1)CCC3`, which Potency is on record?
Its Potency is “inactive”.

For `CCC(CC)c1nn2cc(-c3ccccc3)nc2s1`, which Potency is on record?
The Potency was “inactive”.

Which Potency does the source give for `S=C(NCC1CCCO1)N1CCN(c2ccc(Cl)c(Cl)c2)CC1` (configuration not stated) here?
Its Potency is 20.6 µM (active).

With `Cc1nc2ccc(C(=O)N3CCN(c4ccccc4)CC3)cc2s1` as the compound, how does the Potency read?
Its Potency is “inactive”.

With `CC(C)C(=O)N1CC(=O)Nc2ccc(F)cc2C1c1ccc(F)cc1` (configuration not stated) as the compound, how does the Potency read?
Its Potency is “inactive”.

Which Potency does the source give for `O=c1[nH]c(NCCO)nnc1Cc1ccc(Cl)cc1` here?
The Potency was “inactive”.

Which Potency does the source give for `COc1ccccc1CNC(=O)CSc1nc(=O)n(Cc2ccncc2)c2c1CCC2` here?
Its Potency is “inactive”.

With `CCOC(=O)C1(CCOC)CCN(Cc2cc3ccccc3s2)CC1` as the compound, how does the Potency read?
Its Potency is 18.4 µM (active).

With `Cn1ccc(=Nc2ccc(NC(=O)c3ccc(N=c4ccn(C)c5ccc([N+](=O)[O-])cc45)cc3)cc2)cc1` as the compound, how does the Potency read?
The Potency was 3.66 µM (active).

Which Potency does the source give for `CC(C)Cc1nnc(N)s1` here?
Its Potency is “inactive”.

For `O=S1(=O)CC(N2CCN(Cc3ccccc3F)CC2)CN1Cc1cn(Cc2ccccc2)nn1` (configuration not stated), which Potency is on record?
The Potency was “inactive”.

Which Potency does the source give for `COC(=O)[C@H](C)NC(=O)Nc1ccc(OC(F)(F)F)cc1` here?
The Potency was “inactive”.

For `COc1ccc(CN2CCC3(CCC(CNC(=O)c4ccco4)O3)CC2)cc1OC` (configuration not stated), which activity change, negative = growth inhibition is on record?
The activity change, negative = growth inhibition was -1.91% [at 9.04 µM].

With `CC(C)c1ccc(C(=O)OC2CCOC2=O)cc1` (configuration not stated) as the compound, how does the Potency read?
The Potency was “inactive”.

For `CCCCN1CC(COCc2ccccc2)OCCS1(=O)=O` (configuration not stated), which Potency is on record?
The Potency was “inactive”.

With `CCc1ccc(OCC(O)CN2CCN(CCO)CC2)cc1` (configuration not stated) as the compound, how does the Potency read?
The Potency was “inactive”.

Which Potency does the source give for `COc1ccccc1/C=C/C(=O)NC(=S)N1CCOCC1` here?
Its Potency is “inactive”.

With `O=C(COC(=O)Cn1[nH]c(=O)c2ccccc2c1=O)Nc1c(Cl)cccc1C(F)(F)F` as the compound, how does the Potency read?
Its Potency is “inactive”.

With `OCC1(CO)CC2(C1)CC(CO)(CO)C2` as the compound, how does the Potency read?
Its Potency is “inactive”.

For `COCCN(Cc1cc2cc3c(cc2nc1Cl)OCO3)C(=O)c1cccc(C)c1`, which Potency is on record?
Its Potency is 7.31 µM (active).

With `CCOC(=O)C1CCN(C(=O)CN2C(=O)c3cccnc3Oc3ccc(C)cc32)CC1` as the compound, how does the Potency read?
The Potency was “inactive”.

For `CCOc1ccc(C2CC(=O)c3c([nH]c(C(=O)OCc4ccccc4)c3C)C2)cc1` (configuration not stated), which Potency is on record?
Its Potency is 13 µM (active).

For `Clc1ccc(Nc2ncnc3c2nnn3Cc2ccccc2)cc1`, which Potency is on record?
The Potency was “inactive”.

With `CC(=O)N1N=C(c2ccccc2)OC1c1cccnc1` (configuration not stated) as the compound, how does the Potency read?
The Potency was “inactive”.

Which activity change, negative = growth inhibition does the source give for `COc1ccccc1C(=O)N[C@@H]1c2ccccc2C2(CCN(C(=O)c3csnn3)CC2)[C@H]1OC` here?
The activity change, negative = growth inhibition was -8.07% [at 9.04 µM].

With `CCn1cc(/C=C(\NC(=O)c2cc(OC)c(OC)c(OC)c2)C(=O)N2CCN(C)CC2)c2ccccc21` as the compound, how does the Potency read?
The Potency was “inactive”.

For `CCCS(=O)(=O)N1CCCC(C(=O)N2CCN(c3ccccc3)CC2)C1` (configuration not stated), which Potency is on record?
Its Potency is “inactive”.

Which Potency does the source give for `O=S(=O)(c1ccc(OCC(O)CN2CCN(c3ccccc3Cl)CC2)cc1)N1CCOCC1` (configuration not stated) here?
The Potency was 14.6 µM (active).

With `O=[N+]([O-])c1cc2ccccc2nc1-c1ccccc1` as the compound, how does the Potency read?
Its Potency is “inactive”.

Which Potency does the source give for `Cc1csc(NC(=O)C2=COCCO2)n1` here?
The Potency was “inactive”.

For `COc1cc(C(=O)N2CCN(S(=O)(=O)c3ccc(C(C)C)cc3)CC2)ccc1OCC(=O)N1CCOCC1`, which Potency is on record?
The Potency was “inactive”.

For `CC1CCc2c(c3ccccc3[nH]c2=O)O1` (configuration not stated), which Potency is on record?
The Potency was “inactive”.

For `Cc1ccc(CNC(=O)c2cccnc2Cl)cc1`, which Potency is on record?
Its Potency is “inactive”.

For `Cc1ccc(C(=O)NC2CCN(C(=O)Nc3ccccc3Cl)CC2)cc1`, which Potency is on record?
Its Potency is “inactive”.

For `O=C(N/N=C/c1ccoc1)c1ccc(Cl)cc1Cl`, which Potency is on record?
The Potency was “inactive”.

For `Cc1nnc(NC(=O)CCCOc2ccccc2)s1`, which Potency is on record?
Its Potency is “inactive”.

With `Cc1cnc(CN(C)C(=O)C2CCC(=O)N(CCc3cccc(F)c3)C2)[nH]1` (configuration not stated) as the compound, how does the Potency read?
The Potency was “inactive”.

For `Cn1c(-c2ccccc2)c[n+]2c1CCCCC2`, which Potency is on record?
The Potency was “inactive”.

For `Cc1ccccc1OCC(=O)NCC(=O)OCC(=O)c1ccc2ccccc2c1`, which Potency is on record?
Its Potency is “inactive”.

For `CCOc1ccc(-c2noc(CCC(=O)NC3CCCC3)n2)cc1OC`, which Potency is on record?
Its Potency is “inactive”.

With `Cc1cc(C)c(NC(=O)c2cc3sc(Cl)cc3n2C)c(C)c1` as the compound, how does the Potency read?
Its Potency is “inactive”.

Which Potency does the source give for `O=C1N[C@H](Cc2c[nH]c3ccccc23)COC(=O)[C@H](Cc2ccc(F)cc2)C/C=C\C[C@H]1CC(=O)N(CCO)Cc1ccccc1` here?
The Potency was 23.1 µM (active).

Which Potency does the source give for `Cc1ccc(C)n1NC(=O)c1ccc([N+](=O)[O-])cc1` here?
Its Potency is “inactive”.

For `Cc1ccccc1NC(=S)Nc1cccc([N+](=O)[O-])c1`, which Potency is on record?
Its Potency is “inactive”.

For `O=C(NC1(C(F)(F)F)NC(=O)N(C2CCCCC2)C1=O)c1ccco1` (configuration not stated), which Potency is on record?
Its Potency is “inactive”.

Which Potency does the source give for `CC(=O)Nc1ccc(S(=O)(=O)NC(C)C(=O)OCCOc2ccc(F)cc2)cc1` (configuration not stated) here?
The Potency was “inactive”.

Which Potency does the source give for `O=C(Cc1cccs1)Nc1cccc(-c2nc3ccccc3[nH]2)c1` here?
The Potency was “inactive”.

For `N#Cc1ccc(C(C(=O)NCc2ccccc2)n2c(=O)c(-c3ccco3)nc3ccccc32)cc1` (configuration not stated), which Potency is on record?
The Potency was 20.6 µM (active).

For `COc1cc(C(c2c(NC(=O)c3ccco3)sc(C)c2C)N2CCOCC2)cc(OC)c1OC` (configuration not stated), which Potency is on record?
Its Potency is 23.1 µM (active).

With `CS(=O)(=O)c1ccccc1C(=O)Nc1ccc2sccc2c1` as the compound, how does the Potency read?
The Potency was “inactive”.

For `CCOCCCNC(=O)c1cc2c(=O)n3ccccc3nc2s1`, which Potency is on record?
The Potency was “inactive”.

Which Potency does the source give for `COc1ccc(CCNC(=O)c2ccco2)cc1` here?
Its Potency is “inactive”.

For `CC(=O)NC12CC3CC(C1)CC(C(=O)N1CCN(S(=O)(=O)c4cccs4)CC1)(C3)C2`, which Potency is on record?
The Potency was “inactive”.
